Calls of active or inactive are those of the source. Calls come from the whole dose curve; as a rule, active = well fitted activation curve with a large enough effect in the repeat runs; inconclusive = weak or mixed curves; inactive = flat fitted curve, though single readings scatter.
% is set by controls: 0 for no effect and ±100 for the full control effect.

The experiment in a line: Caspase-3/7 induction in CHO-K1 cells by small molecules, qHTS assay (AID 1346980). Note: nearly all actives have a fitted effect of over 15% in size. Particulars: CHO-K1 caspase-3/7 induction, Caspase-Glo luminescence, 17 h; series mostly up to 92.4 µM. An excerpt: National Center for Advancing Translational Sciences [NCATS]
NIH Chemical Genomics Center [NCGC]
U.S. Environmental Protection Agency [EPA]
National Institutes of Environmental Health Sciences [NIEHS]
National Toxicology Program [NTP]
Apoptosis is a process of programmed cell death and plays a central role in the development of multicellular organisms. It is a highly regulated process and induces cell death by activating caspases, which are the members of cysteine aspartic acid-specific protease (caspase) family. Caspases involved in apoptosis are classified by their mechanism of action as initiator caspases (caspase-2, -8, -9 and -10) and executioner caspases (caspase-3, -6, and -7). Inhibition of apoptosis results in number of cancers, autoimmune diseases, inflammatory diseases and viral infection. To identify small molecule compounds that induce apoptosis, a homogeneous, luminescent Caspase-Glo 3/7 assay was used. Wild type CHO-K1 cells were used to screen Tox21 libraries for identifying caspase-3/7 activity inducers.
CHO-K1 cells were dispensed at 1,500 per well in 5uL of culture medium into white solid bottom 1536-well plates (Corning Life Sciences, Corning, NY) using a Multidrop Combi (Thermo Scientific, Waltham, MA) dispenser. The assay plates were incubated at 37 C and 5% CO2 for 5hr, and then 23nL of compounds dissolved in DMSO and positive control were transferred using a Pintool station (Wako, San Diego, CA). The assay plates were incubated at 37C and 5% CO2 for 17hr. For caspase-3/7 activity read, 4uL of Caspase-Glo 3/7 reagent (Promega Corporation, Madison, WI) was added to each well of the assay plates using Flying Reagent Dispenser (FRD, Aurora Discovery, San Diego, CA) and incubated the assay plates at room temperature for 30min. The luminescence signal was quantified using a ViewLux plate reader (Perkin Elmer, Shelton, CT).
For orientation: In qHTS, concentration-response curves come from the screen itself.
For `C=CC(C)(O)CC/C=C(\C)CCC=C(C)C` (stereo not given), the molecule was called inactive. `OC[C@H]1O[C@@H](O[C@H]2[C@H](O)[C@@H](O)[C@H](O)O[C@@H]2CO)[C@H](O)[C@@H](O)[C@H]1O`: the molecule was classed as inactive. Same read-out and setting: then `CCCCCCOc1ccc(N)cc1`, with “inactive”. The same measure, in the same setting: then `CCCCC(=O)O[C@]1(C(=O)CO)[C@H](C)C[C@H]2[C@@H]3CCC4=CC(=O)C=C[C@]4(C)[C@@]3(F)[C@@H](O)C[C@@]21C`, with “inactive”. In the case of `CCCCCCCCCC#N`, the call was inactive.

As for `CCOC(=O)CS`, the outcome was inactive. With `Cc1nnc(SCC2=C(C(=O)O)N3C(=O)[C@@H](NC(=O)Cn4cnnn4)[C@H]3SC2)s1`, the call was inactive. Consider `CCc1cc2cc(OC)c(OC)cc2c(Cc2ccccc2)n1`, for which the outcome was inactive. With `Cc1ccc(C(C)C)cc1O`, the result was inactive. As to `CC/C=C\CCOC(=O)CCCCC`, the call was inactive.

With `CCCCCCCCCCCCOCCOS(=O)(=O)O`, the call was inactive. On to `CCOC(=O)NCCC[Si](OCC)(OCC)OCC`, for which the molecule was classed as inactive. Take `CC(Oc1c(Cl)cccc1Cl)C1=NCCN1` (stereo not given): the molecule was classed as inactive. On the same count and under the same terms, then `CC/C=C\CCOC(=O)C(C)C`, with “inactive”; and `O=C(O)[C@@H](O)[C@H](O)[C@H](O)[C@@H](O)C(=O)O`, with “inactive”; and `CN(C)CC[C@@H](c1ccc(Cl)cc1)c1ccccn1`, with “inactive”. As for `C1CSCCS1`, the molecule was classed as inactive. As for `CC(C)CCCCCCc1ccc(OCCOCCO)cc1`, the result was inactive. As to `CN1[C@@H]2CC[C@H]1CC(OC(=O)c1c[nH]c3ccccc13)C2` (stereo not given in full), the outcome was inactive.

On to `NC(=O)Cc1cccc(C(=O)c2ccccc2)c1N`, for which the call was inactive. As for `C[C@@H]1CN(c2c(F)c(N)c3c(=O)c(C(=O)O)cn(C4CC4)c3c2F)C[C@H](C)N1`, the caspase-3/7 activation is -1.56% [at 19 µM] (inactive). For the molecule `C[C@@H]1CN(c2c(F)c(F)c3c(=O)c(C(=O)O)cn(C4CC4)c3c2F)C[C@H](C)N1`, the caspase-3/7 activation was 0.203% [at 19 µM] (inactive). On to `OCc1ccccc1O`, for which the call was inactive. On the same count and under the same terms, in the case of `CN(C)CCOc1ccccc1Cc1ccccc1` it was “inactive”. For the molecule `Cc1ccc([N+](=O)[O-])c(N)c1`, the result was inactive.

`CC(CNC1CCCCC1)OC(=O)c1ccccc1` (stereo not given): the outcome was inactive. Turning to `CCCCCCCCCCCCCCCCOP(=O)([O-])OCC[N+](C)(C)C`, the call was inactive. On to `CC1CN(c2ccccc2)NC1=O` (stereo not given), for which the call was inactive. Take `Cc1c(-c2ccccc2)oc2c(C(=O)OCCN3CCCCC3)cccc2c1=O`: the call was inactive. Take `CCc1nnc(NS(=O)(=O)c2ccc(N)cc2)s1`: the call was inactive. `C[C@]12C(=O)OC(=O)[C@H]1[C@H]1C=C[C@@H]2C1`: the result was inactive. Same read-out and setting: in the case of `O=CCCc1ccccc1` it was “inactive”; in that of `CC1(O)CSC(C)(O)CS1` (stereo not given), “inactive”; in that of `Cc1cccc(C)c1NC(=O)CN1CCCCCC1`, “inactive”. With `Nc1ccc(Oc2ccc(N)c(N)c2)cc1`, the molecule was classed as inactive.

As to `FC(F)(F)c1ccccc1`, the molecule was classed as inactive. As for `O=c1[nH]c(=O)n([C@H]2C[C@H](O)[C@@H](CO)O2)cc1C(F)(F)F`, the molecule was called inactive. On the same count and under the same terms, then `CC(C)CC(=O)OCc1ccccc1`, with “inactive”; and `CCN(CC)C(=O)N(CC)CC`, with “inactive”; and `C=Cc1ccccc1`, with “inactive”.
